# Experimental data from PubChem BioAssay (EPA / NIEHS).
# Calls of active or inactive are those of the source. How the source made its calls: active means hit-call score of the fitted dose curve at least 0.9, where 1 is the maximum; inactive means score below 0.9.
# Experiment: ATG_NF_kB_CIS: Attagene CIS-FACTORIAL HepG2 Assay for human Nuclear Factor Kappa B (NF-kB) (AID 2282991)
# Details: HepG2 Attagene cis-factorial NF-kB reporter mRNA; actives raise or lower the signal
# Summary of the method: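 Transient MRTU transfection of human HepG2 liver cells → 24 h chemical exposure → total RNA, oligo(dT) RT → PCR, 6-FAM primer extension, HpaI digest 2 h 37 C → CE fragment analysis. Bidirectional fitting, DMSO negative control.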
SMILES,outcome,AC50
O=[N+]([O-])c1ccc(CO)cc1,inactive,
NC(=O)C1CO1 (centres undefined),inactive,
CCCCC(CC)COCC1CO1 (centres undefined),inactive,
CC(=O)C=CC1C(C)=CCC(C)C1(C)C (centres undefined),inactive,
CC1=Nc2ccc3ccccc3c2C1(C)C,inactive,
O=C1CCCC1,inactive,
O=S(=O)(O)c1cc(S(=O)(=O)O)c2ccc3c(S(=O)(=O)O)cc(S(=O)(=O)O)c4ccc1c2c43,inactive,
C=C(C)[C@@H]1CCC2=CCC[C@@H](C)[C@]2(C)C1,inactive,
COC(=O)c1cc(Cl)ccc1[N+](=O)[O-],inactive,
CC(C)C(=O)C(C)C,inactive,
CNC(=S)N(C)C,inactive,
CCCCC(CC)COC(=O)c1ccccc1 (centres undefined),inactive,
CCCCCCCCC(=O)OCC,inactive,
CCCCCCCCCCCSCC(=O)O,inactive,
c1cc(N(CC2CO2)CC2CO2)ccc1OCC1CO1 (centres undefined),,48.4 µM (active)
CC(=O)Nc1nnc(S(N)(=O)=O)s1,inactive,

SMILES,outcome,AC50
OC1CCCCCCCCCCC1,inactive,
CCC(CC)C(=O)O,inactive,
CC(C)=CCCC(C)C=O (centres undefined),inactive,
CO[Si](CCC1CCC2OC2C1)(OC)OC (centres undefined),inactive,
N=c1ccn2c(n1)O[C@H]1[C@H](O)[C@@H](CO)O[C@H]12,inactive,
CCc1nccnc1C,inactive,
OCCCS,inactive,
FC(F)(F)C(=NOCC1OCCO1)c1ccc(Cl)cc1,inactive,
Cc1cc(C)c(C(=O)O)c(C)c1,inactive,
O=C1CCCCCCCCCCC(=O)OCCO1,inactive,
C=C1C2CCC(C2)C1(C)C (centres undefined),inactive,
O=Nc1ccc(O)cc1,inactive,
C(=CC=Nc1ccccc1)C=CNc1ccccc1,inactive,
COCc1c(C(C)C)nc(C(C)C)c(/C=C/[C@@H](O)C[C@@H](O)CC(=O)O)c1-c1ccc(F)cc1,inactive,
SCCc1cnccn1,,47.7 µM (active)

# Experiment: ATG_NRF2_ARE_CIS: Attagene CIS-FACTORIAL HepG2 Assay for human Nuclear Factor Erythroid 2 Related Factor 2 (NFR2) response to Antioxidant Response Elements (ARE) (AID 2282992);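 on AC50: reporter mRNA level measured by RT-PCR and capillary electrophoresis fluorescence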
# Details: HepG2 Attagene ARE/NRF2 reporter, transcription factor activity; actives raise or lower the signal
# Summary of the method: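 Endogenous transcription factor activity in human liver HepG2 cells is tracked via a cis-element-driven reporter within a multiplexed set. mRNA induction is read by RT-PCR and capillary electrophoresis after 24 h, with DMSO as baseline.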
SMILES,outcome,AC50
O=[N+]([O-])c1ccc(CO)cc1,inactive,
CCCCC(CC)COCC1CO1 (centres undefined),inactive,
CC(=O)C=CC1C(C)=CCC(C)C1(C)C (centres undefined),,27.8 µM (active)
c1ccc2c(c1)ccc1ncccc12,,148 µM (active)
O=S(=O)(O)c1cc(S(=O)(=O)O)c2ccc3c(S(=O)(=O)O)cc(S(=O)(=O)O)c4ccc1c2c43,inactive,
C=C(C)[C@@H]1CCC2=CCC[C@@H](C)[C@]2(C)C1,,87.3 µM (active)
COC(=O)c1cc(Cl)ccc1[N+](=O)[O-],,48 µM (active)
CC(C)C(=O)C(C)C,,27.1 µM (active)
CC(=O)OCC(C)OC(C)=O (centres undefined),inactive,
CCCCC(CC)COC(=O)c1ccccc1 (centres undefined),inactive,
CCCCCCCCCCCSCC(=O)O,inactive,
C=C(C)C(=O)OCCOc1ccccc1,,67.1 µM (active)
c1cc(N(CC2CO2)CC2CO2)ccc1OCC1CO1 (centres undefined),,25.4 µM (active)
CC(=O)Nc1nnc(S(N)(=O)=O)s1,inactive,
OC1CCCCCCCCCCC1,inactive,
CCC(CC)C(=O)O,inactive,
CC(C)=CCCC(C)C=O (centres undefined),inactive,

SMILES,outcome,AC50
CO[Si](CCC1CCC2OC2C1)(OC)OC (centres undefined),inactive,
CC1=NC(C)OC1C (centres undefined),,42.5 µM (active)
N=c1ccn2c(n1)O[C@H]1[C@H](O)[C@@H](CO)O[C@H]12,inactive,
CCCCCCCCCCCCCCCC[N+](C)(C)CC,inactive,
CCc1nccnc1C,inactive,
OCCCS,inactive,
FC(F)(F)C(=NOCC1OCCO1)c1ccc(Cl)cc1,inactive,
NC(CO)(CO)CO,inactive,
Cc1cc(C)c(C(=O)O)c(C)c1,inactive,
O=C1CCCCCCCCCCC(=O)OCCO1,inactive,
CCOC(=O)c1ccc(N(C)C)cc1,inactive,
C=C1C2CCC(C2)C1(C)C (centres undefined),inactive,
O=Nc1ccc(O)cc1,inactive,
C(=CC=Nc1ccccc1)C=CNc1ccccc1,,49.4 µM (active)
COCc1c(C(C)C)nc(C(C)C)c(/C=C/[C@@H](O)C[C@@H](O)CC(=O)O)c1-c1ccc(F)cc1,inactive,
SCCc1cnccn1,inactive,
